# Results published in ChEMBL document CHEMBL2218924, “A broad activity screen in support of a chemogenomic map for kinase signalling research and drug discovery” (Biochem J, 2013).
# Assays:
# [1] = target: T1, Serine/threonine-protein kinase BRSK1 (Homo sapiens) (UniProt Q8TDC3); settings: at 1 µM
# T1 sequence (whole entry): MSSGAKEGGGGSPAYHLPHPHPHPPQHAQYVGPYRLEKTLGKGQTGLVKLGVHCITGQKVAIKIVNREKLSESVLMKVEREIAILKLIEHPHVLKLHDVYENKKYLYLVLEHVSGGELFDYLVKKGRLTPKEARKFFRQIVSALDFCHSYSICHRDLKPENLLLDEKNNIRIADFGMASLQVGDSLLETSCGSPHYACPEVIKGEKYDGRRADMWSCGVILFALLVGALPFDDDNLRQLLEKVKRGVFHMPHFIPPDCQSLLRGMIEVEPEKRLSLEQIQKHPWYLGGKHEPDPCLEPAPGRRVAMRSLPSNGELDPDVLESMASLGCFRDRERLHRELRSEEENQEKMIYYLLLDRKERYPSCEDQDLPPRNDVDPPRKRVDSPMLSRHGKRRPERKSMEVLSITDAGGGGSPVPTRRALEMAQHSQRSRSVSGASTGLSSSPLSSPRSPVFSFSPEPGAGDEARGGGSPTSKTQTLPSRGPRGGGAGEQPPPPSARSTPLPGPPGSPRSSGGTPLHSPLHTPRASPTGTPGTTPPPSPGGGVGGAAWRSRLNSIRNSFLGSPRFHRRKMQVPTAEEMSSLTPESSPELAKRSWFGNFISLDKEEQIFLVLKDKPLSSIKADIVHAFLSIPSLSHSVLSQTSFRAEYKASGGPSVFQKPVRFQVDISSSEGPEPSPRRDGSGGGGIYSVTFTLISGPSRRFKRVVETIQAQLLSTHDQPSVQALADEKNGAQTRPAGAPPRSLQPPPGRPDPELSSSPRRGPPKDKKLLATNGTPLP
# [2] = target: T1, Serine/threonine-protein kinase BRSK1 (Homo sapiens); settings: at 10 µM
# [3] = target: T2, Serine/threonine-protein kinase BRSK2 (Homo sapiens) (UniProt Q8IWQ3); settings: at 1 µM
# T2 sequence (whole entry): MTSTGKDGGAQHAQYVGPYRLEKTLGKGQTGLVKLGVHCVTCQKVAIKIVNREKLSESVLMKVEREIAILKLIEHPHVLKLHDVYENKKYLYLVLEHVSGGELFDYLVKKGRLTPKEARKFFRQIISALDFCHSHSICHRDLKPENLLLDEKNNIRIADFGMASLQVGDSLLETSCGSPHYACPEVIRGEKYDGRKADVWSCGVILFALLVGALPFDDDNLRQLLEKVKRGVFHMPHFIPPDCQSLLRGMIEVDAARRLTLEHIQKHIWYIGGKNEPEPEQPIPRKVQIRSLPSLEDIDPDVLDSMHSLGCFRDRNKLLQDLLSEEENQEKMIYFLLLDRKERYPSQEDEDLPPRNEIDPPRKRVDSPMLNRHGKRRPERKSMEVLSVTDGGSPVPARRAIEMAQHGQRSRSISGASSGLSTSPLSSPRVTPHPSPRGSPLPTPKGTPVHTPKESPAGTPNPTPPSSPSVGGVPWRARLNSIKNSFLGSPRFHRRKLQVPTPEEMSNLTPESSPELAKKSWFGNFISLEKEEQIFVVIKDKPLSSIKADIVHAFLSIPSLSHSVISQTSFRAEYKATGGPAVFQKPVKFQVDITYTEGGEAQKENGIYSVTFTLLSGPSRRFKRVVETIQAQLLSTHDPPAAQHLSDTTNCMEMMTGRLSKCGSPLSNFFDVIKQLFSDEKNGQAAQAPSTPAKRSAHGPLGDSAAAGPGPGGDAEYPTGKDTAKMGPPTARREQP
# [4] = target: T2, Serine/threonine-protein kinase BRSK2 (Homo sapiens); settings: at 10 µM
# [5] = target: T3, Cyclin-dependent kinase 1/cyclin B1 (Homo sapiens) (UniProt P06493+P14635); settings: at 1 µM
# [6] = target: T3, Cyclin-dependent kinase 1/cyclin B1 (Homo sapiens); settings: at 10 µM
# [7] = target: T4, Cyclin-dependent kinase 2/cyclin A (Homo sapiens) (UniProt P24941+P20248+P78396); settings: at 1 µM
# [8] = target: T4, Cyclin-dependent kinase 2/cyclin A (Homo sapiens); settings: at 10 µM
# [9] = target: T5, Cyclin-dependent kinase 2/cyclin E (Homo sapiens) (UniProt P24864+P24941+O96020); settings: at 1 µM
# [10] = target: T5, Cyclin-dependent kinase 2/cyclin E (Homo sapiens); settings: at 10 µM
# [11] = target: T6, CDK3/cyclin E (Homo sapiens) (UniProt P24864+O96020+Q00526); settings: at 1 µM
# [12] = target: T6, CDK3/cyclin E (Homo sapiens); settings: at 10 µM
# [13] = target: T7, Cyclin-dependent kinase 5/CDK5 activator 1 (Homo sapiens) (UniProt Q00535+Q15078); settings: at 1 µM
# [14] = target: T7, Cyclin-dependent kinase 5/CDK5 activator 1 (Homo sapiens); settings: at 10 µM
# [15] = target: T7, Cyclin-dependent kinase 5/CDK5 activator 1 (Homo sapiens); settings: at 1 µM; remark: listed apart in the source
# [16] = target: T7, Cyclin-dependent kinase 5/CDK5 activator 1 (Homo sapiens); settings: at 10 µM; remark: listed apart in the source
# [17] = target: T8, CDK6/cyclin D3 (Homo sapiens) (UniProt P30281+Q00534); settings: at 1 µM
# [18] = target: T8, CDK6/cyclin D3 (Homo sapiens); settings: at 10 µM
# [19] = target: T9, Cyclin-dependent kinase 7/ cyclin H (Homo sapiens) (UniProt P51946+P50613); settings: at 1 µM
# [20] = target: T9, Cyclin-dependent kinase 7/ cyclin H (Homo sapiens); settings: at 10 µM
# T7 sequence (Q00535 whole entry): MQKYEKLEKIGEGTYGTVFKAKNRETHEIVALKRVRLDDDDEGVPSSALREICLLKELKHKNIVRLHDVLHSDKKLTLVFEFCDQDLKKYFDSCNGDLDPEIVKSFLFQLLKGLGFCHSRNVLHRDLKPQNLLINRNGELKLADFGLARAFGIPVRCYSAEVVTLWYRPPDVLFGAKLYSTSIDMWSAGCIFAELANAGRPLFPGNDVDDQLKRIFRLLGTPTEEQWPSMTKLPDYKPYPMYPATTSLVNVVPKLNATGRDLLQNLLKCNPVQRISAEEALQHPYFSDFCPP
# T7 sequence (Q15078 99-307 partner limits assumed): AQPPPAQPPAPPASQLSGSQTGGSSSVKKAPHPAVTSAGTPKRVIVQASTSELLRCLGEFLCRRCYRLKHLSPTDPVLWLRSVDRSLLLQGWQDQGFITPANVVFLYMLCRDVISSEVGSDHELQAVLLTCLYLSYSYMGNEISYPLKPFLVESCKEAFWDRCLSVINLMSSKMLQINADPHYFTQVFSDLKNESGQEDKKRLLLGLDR
# T6 sequence (O96020 whole entry, looked up): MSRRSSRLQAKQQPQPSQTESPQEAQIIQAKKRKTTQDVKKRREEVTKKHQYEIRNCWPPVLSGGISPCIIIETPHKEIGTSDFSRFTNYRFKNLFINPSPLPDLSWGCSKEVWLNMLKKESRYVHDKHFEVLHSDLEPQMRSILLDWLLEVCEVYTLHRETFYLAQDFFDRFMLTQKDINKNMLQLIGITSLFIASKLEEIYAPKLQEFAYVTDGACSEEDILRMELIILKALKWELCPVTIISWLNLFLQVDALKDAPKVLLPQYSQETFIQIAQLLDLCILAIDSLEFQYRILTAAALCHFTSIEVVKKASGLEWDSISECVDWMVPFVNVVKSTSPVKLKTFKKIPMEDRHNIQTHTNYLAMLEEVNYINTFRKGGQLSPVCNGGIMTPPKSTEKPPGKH
# T6 sequence (P24864 whole entry, looked up): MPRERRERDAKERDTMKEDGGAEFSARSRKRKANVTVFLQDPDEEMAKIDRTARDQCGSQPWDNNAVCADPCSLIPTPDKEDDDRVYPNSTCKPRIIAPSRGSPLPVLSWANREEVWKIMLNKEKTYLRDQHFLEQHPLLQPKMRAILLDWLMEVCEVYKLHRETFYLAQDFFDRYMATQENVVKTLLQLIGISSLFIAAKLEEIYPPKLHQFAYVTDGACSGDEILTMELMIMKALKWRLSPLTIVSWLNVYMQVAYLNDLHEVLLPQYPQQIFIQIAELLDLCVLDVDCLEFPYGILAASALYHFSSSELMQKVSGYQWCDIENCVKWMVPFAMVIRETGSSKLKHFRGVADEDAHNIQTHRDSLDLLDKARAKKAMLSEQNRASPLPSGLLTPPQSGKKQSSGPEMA
# T6 sequence (Q00526 whole entry, looked up): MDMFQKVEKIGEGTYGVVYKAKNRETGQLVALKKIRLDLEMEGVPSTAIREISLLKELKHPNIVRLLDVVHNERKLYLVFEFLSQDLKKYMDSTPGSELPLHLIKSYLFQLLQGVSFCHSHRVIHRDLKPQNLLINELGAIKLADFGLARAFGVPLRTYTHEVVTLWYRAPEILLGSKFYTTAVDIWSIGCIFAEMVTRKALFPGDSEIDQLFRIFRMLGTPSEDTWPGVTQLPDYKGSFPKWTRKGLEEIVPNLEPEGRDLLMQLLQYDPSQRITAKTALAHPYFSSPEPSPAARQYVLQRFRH
# T3 sequence (P06493 whole entry, looked up): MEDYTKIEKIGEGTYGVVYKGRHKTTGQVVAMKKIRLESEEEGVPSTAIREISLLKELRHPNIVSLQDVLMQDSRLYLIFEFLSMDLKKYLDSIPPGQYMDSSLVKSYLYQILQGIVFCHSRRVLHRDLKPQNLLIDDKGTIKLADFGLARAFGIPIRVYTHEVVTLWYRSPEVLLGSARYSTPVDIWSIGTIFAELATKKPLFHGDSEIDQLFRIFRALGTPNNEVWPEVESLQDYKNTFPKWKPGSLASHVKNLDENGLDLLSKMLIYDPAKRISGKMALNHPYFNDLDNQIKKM
# T3 sequence (P14635 whole entry, looked up): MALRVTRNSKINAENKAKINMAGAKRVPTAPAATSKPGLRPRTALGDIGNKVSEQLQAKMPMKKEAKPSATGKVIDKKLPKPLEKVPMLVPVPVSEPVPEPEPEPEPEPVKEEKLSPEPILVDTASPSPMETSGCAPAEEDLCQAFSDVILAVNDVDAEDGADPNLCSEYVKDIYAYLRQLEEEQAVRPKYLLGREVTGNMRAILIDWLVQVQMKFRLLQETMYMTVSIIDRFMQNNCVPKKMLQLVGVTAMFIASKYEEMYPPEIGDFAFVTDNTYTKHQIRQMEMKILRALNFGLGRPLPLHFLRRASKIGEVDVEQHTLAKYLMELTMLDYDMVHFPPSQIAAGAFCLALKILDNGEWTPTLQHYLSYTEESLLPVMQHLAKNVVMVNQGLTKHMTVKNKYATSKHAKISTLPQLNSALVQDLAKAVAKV
Compound,residual activity [1] [%],residual activity [2] [%],residual activity [3] [%],residual activity [4] [%],residual activity [5] [%],residual activity [6] [%],residual activity [7] [%],residual activity [8] [%],residual activity [9] [%],residual activity [10] [%],residual activity [11] [%],residual activity [12] [%],residual activity [13] [%],residual activity [14] [%],residual activity [15] [%],residual activity [16] [%],residual activity [17] [%],residual activity [18] [%],residual activity [19] [%],residual activity [20] [%]
Cc1ccc(NC2=CC(=O)c3sc(C)nc3C2=O)cc1,101,105,110,97,101,106,91,91,97,91,92,95,102,97,107,87,91,85,97,85
Nc1nc(Nc2ccc(S(N)(=O)=O)cc2)nn1C(=S)Nc1c(F)cccc1F,0,0,0,1,0,-1,-2,-1,-1,-2,-2,0,-2,-1,-2,-1,19,3,2,-2
O=C1c2ccccc2-[n+]2ccc3c([nH]c4ccccc43)c21,75,74,112,89,112,107,84,77,92,97,87,81,72,82,108,82,87,82,99,83
O=c1cc(-c2cccc3c2Sc2ccccc2S3)oc(N2CCOCC2)c1,102,96,107,96,101,77,96,78,101,87,99,97,95,94,112,90,101,85,121,80
Oc1ccc(-c2nc(-c3ccc(F)cc3)c(-c3ccncc3)[nH]2)cc1,102,63,124,90,101,92,95,88,108,91,109,93,105,91,127,99,123,109,104,102
O=[N+]([O-])c1ccc(-c2nc(-c3ccc(F)cc3)c(-c3ccncc3)[nH]2)cc1,97,101,118,103,102,103,90,79,105,96,91,85,95,94,108,98,101,101,101,90
CC(C)n1cnc2c(NCc3ccccc3)nc(NCCCO)nc21,105,100,110,99,90,55,58,11,39,8,71,23,40,8,53,8,94,86,62,12
O=C1NC(=O)/C(=C\c2ccc3nccnc3c2)S1,59,65,78,77,79,31,132,47,94,98,96,68,96,64,97,74,91,86,89,80
Cc1cc(Nc2nc(-c3ccccc3)nc3ccccc23)n[nH]1,57,12,59,7,97,68,67,25,70,15,63,19,69,32,71,31,53,9,19,1
Cn1nc2c3c(cccc31)C(=O)c1ccccc1-2,83,68,101,61,101,86,80,84,87,82,89,72,83,93,97,80,92,76,91,73
Nc1n[nH]c2nnc(-c3c(-c4ccccc4)nn4ccccc34)cc12,92,70,103,96,107,99,92,90,93,96,90,90,95,99,112,79,81,43,106,89
COc1ccc(CNc2nc(N(CCO)CCO)nc3c2ncn3C(C)C)cc1,91,92,114,99,81,26,24,3,18,0,52,9,11,2,18,2,91,77,94,36
COc1ccc(C(=O)Nc2sc3c(c2C(N)=O)CCCC3)cc1OC,93,96,105,103,98,93,134,91,106,97,101,92,101,108,85,88,94,94,71,114
